# Assay outcomes: PubChem BioAssay, several laboratories
# D1 mod – D1 CRE-luciferase signal change, two-sided – cell-based, HEK293 D1, dopamine EC30, D1 allosteric modulator project, primary screen | D(1A) dopamine receptor (Homo sapiens), P21728 | dopamine EC30 potentiation; actives deviate in either direction | B-score at 10 µM | 5.9% of 58,000 active;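 active = luminescence count or its row- and column-corrected plate score outside the 99.7% band of the plate's sample wells, on either side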
# Target sequence (P21728 whole entry, looked up): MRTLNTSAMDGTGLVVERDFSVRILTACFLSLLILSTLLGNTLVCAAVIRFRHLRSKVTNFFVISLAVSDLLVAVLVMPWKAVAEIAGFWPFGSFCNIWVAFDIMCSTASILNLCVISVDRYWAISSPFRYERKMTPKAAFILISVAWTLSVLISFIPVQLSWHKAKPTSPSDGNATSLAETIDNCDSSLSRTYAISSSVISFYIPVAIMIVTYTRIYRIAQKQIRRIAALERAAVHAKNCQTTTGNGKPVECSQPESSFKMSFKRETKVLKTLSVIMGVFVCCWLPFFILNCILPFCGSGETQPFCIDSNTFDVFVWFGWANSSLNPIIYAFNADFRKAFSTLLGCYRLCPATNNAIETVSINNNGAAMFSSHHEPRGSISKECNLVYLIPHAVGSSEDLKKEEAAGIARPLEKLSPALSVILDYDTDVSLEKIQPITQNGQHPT
# EphB4 ephrin blk – EphB4-ephrin-B2 interaction antagonists, primary screen, biochemical, TNYL-RAW peptide probe, fluorescence polarization | EphB4 LBD / TNYL-RAW-Alexa532 peptide | inhibition, % at 7 µM | 0.15% of 97,000 active | AID 720, 2007;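 active = inhibition above the screen-wide mean inhibition plus 3 SD, cut at about 15% in these data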;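 also: 0% = DMSO wells and 100% = excess unlabeled TNYL-RAW peptide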
# DAT uptake mod – changed hDAT dopamine uptake under cocaine IC80, either direction, primary screen, cocaine antagonist project, cell-based, LLC-PK1 hDAT, [14C]-dopamine uptake, MLSMR; LLC-PK1 hDAT cells, [14C]-dopamine uptake with cocaine IC80; actives deviate in either direction; B-score at 10 µM; 1.3% of 110,000 active; AID 449768, 2010;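 active = Z score or B-score, a plate-position-corrected score, falls beyond the plate's 99.7% confidence bounds, in either direction; inactive = both scores lie inside the 99.7% bounds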;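 also: scored against the spread of the other compound wells on the same plate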
# D1 PAM confirm – D1 receptor positive allosteric modulators, retest, confirmation, cell-based, HEK293 D1, CRE-luciferase, duplicate | shares compounds with D1 mod | dopamine EC30 potentiation; active compounds read high | luminescence at 10 µM | 88% of 2,200 active | AID 642, 2007;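 active = luminescence in either of two replicates above the same-plate mean plus 3 SD of the low-dose dopamine control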
# D1 no dopamine – D1 receptor agonism without dopamine, confirmation, mechanism study for D1 allosteric modulator project, cell-based, HEK293 D1, CRE-luciferase, secondary assay 1; shares compounds with D1 mod; 0.8% of 1,900 active; luminescence, no dopamine; active compounds read high; luminescence at 10 µM; in the data active = luminescence above about 3900
# Isoprot counter – isoproterenol response counter-screen activity for D1 modulators. HEK293 D1 CRE-luciferase, isoproterenol EC30 counter-screen. 63% of 2,200 active. shares compounds with D1 mod. calls only at 10 µM;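 active = luminescence in either replicate above plate mean of wells with a partly effective reference agonist dose plus 3 SD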;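 also: isoproterenol raises cAMP through native beta-adrenoceptor Gs so signal bypasses D1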
# * marks the source's active call; other numbers are inactive results; i = inactive; nt = no result given; + = active, no number. This is one part of a sample in which hits are shown more often than they occur.
SMILES,D1 mod,EphB4 ephrin blk,DAT uptake mod,D1 PAM confirm,D1 no dopamine,Isoprot counter
COc1ccnc(CS(=O)c2nc3cc(OC(F)F)ccc3[nH]2)c1OC (stereo unspecified),nt,nt,0.234,nt,nt,nt
CC(=O)n1cc([C@@H]2C=C(C(=O)N3CCN(Cc4ccc5c(c4)OCO5)CC3)O[C@H](OCCCCO)C2)c2ccccc21,nt,nt,2.06,nt,nt,nt
COc1ccc(CNC(=O)c2c(O)c3cccc4c3n(c2=O)CCC4)cc1OC,6.25*,nt,-0.125,10888*,1696,+
CCOC(=O)c1c(C)[nH]c(C)c1C(=O)COC(=O)c1ccc(Cl)c(S(=O)(=O)NCc2ccccc2)c1,nt,-1.3,-0.688,nt,nt,nt
COc1ccc(-c2noc(CCC(=O)Nc3cccnc3)n2)cc1OC,4.65*,-2.4,0.239,17976*,1752,i
N[C@@H](Cc1ccc(O)cc1)c1nnc([C@H](CO)NC(=O)C2CCNCC2)o1,nt,nt,-1.37,nt,nt,nt
Cc1cc(C)n(-c2ccc(C(=O)Nc3nc4ccccc4s3)cc2)n1,0.0948,-3.7,-0.68,nt,nt,nt
COc1ccc(-n2cnc3ccccc32)cc1,nt,1.2,-1.26,nt,nt,nt
COc1cc(N/C(=N/S(=O)(=O)c2ccccc2)c2ccccc2)ncn1,6.45*,2.2,0.162,14612*,1720,i
c1ccc2c(c1)CCCN2c1nc2ccccc2n2cnnc12,7.03*,-1.8,0.0187,9840*,1760,i
CC(CSc1nc2ccccc2s1)Cn1c(N2CCCC2)nc2c1c(=O)[nH]c(=O)n2C (stereo unspecified),2.46*,-6.0,0.502,13288*,nt,+
CCn1c(N2CCN(CC(=O)c3c(C)n(C)c4ccccc34)CC2)nc2c1c(=O)[nH]c(=O)n2C,3.55*,-1.1,0.437,8636*,1416,+
COc1ccc(C2NC(=O)C(C)S2)cc1 (stereo unspecified),nt,0.5,-0.487,nt,nt,nt
COc1ccc(CNC(=O)c2c(O)c3cccc4c3n(c2=O)CCC4)cc1,0.0931,-2.6,-0.658,nt,nt,nt
CCCc1nc(N2CCOCC2)c2sc(=S)n(-c3ccccc3)c2n1,nt,-5.0,0.145,nt,nt,nt
Nc1c(C(=O)N2CCOCC2)sc(=S)n1-c1ccccc1,0.393,0.1,2.62,nt,nt,nt
CCOC(=O)c1cccc(C(=O)OCC)n1,2.7,5.9,0.0534,nt,nt,nt
O=C(Nc1ccc2c(c1)OCO2)c1cnn2c(C(F)(F)F)cc(-c3ccco3)nc12,-0.947,-0.9,-0.195,nt,nt,nt
COC(=O)Nc1ccc2c(c1)N(C(=O)CCN1CCOCC1)c1ccccc1S2,4.3*,-4.5,0.301,8120*,1920,i
O=C(NCc1ccccc1C(F)(F)F)C1CC(c2ccccc2[N+](=O)[O-])=NO1 (stereo unspecified),nt,9.3,0.0118,nt,nt,nt
CC(C)(C)OC(=O)N1CCN(c2ccc(CNC(=O)c3ccc(Cl)cc3)cc2)CC1,nt,-3.4,0.499,nt,nt,nt
CCOC(=O)c1c(C)c(C(=O)Nc2ccc3c(c2)OCCO3)c(C)n1C,0.126,nt,-0.0359,nt,nt,nt
CCC(C)Sc1nc2c(c(=O)[nH]c(=O)n2C)n1CCc1ccccc1 (stereo unspecified),21.4*,5.6,-0.41,20608*,1572,+
c1ccc(-c2nc(CSc3nnnn3-c3ccccc3)cs2)cc1,0.361,-1.2,0.571,nt,nt,nt
Cc1ccc(SCC(=O)NC(C)(C)C)cc1,nt,-3.7,-0.739,nt,nt,nt
SMILES,D1 mod,EphB4 ephrin blk,DAT uptake mod,D1 PAM confirm,D1 no dopamine,Isoprot counter
O=C(c1cccs1)c1coc2ccc(O)c(CN3CCOCC3)c12,17.6*,7.2,1.01,20688*,nt,+
COC(=O)c1ccc([C@H]2C=C(C(=O)O)O[C@@H](OCc3ccc(CO)cc3)C2)cc1,nt,nt,-0.162,nt,nt,nt
COc1ccc(OCc2nnc3n2N=C(c2ccc(OC)cc2)CS3)cc1,9.69*,-1.5,2.15,13236*,nt,+
Cc1cc(NC(=O)COc2nnc(-c3ccccc3)c3ccccc23)no1,5.49*,-0.3,0.483,6684*,1432,i
Cc1nn(-c2ccccc2)cc1/C=N/O,4.27*,2.2,-1.24,7640*,nt,i
Cc1nc(N2CCOCC2)c2cc(-c3ccccc3)sc2n1,7.92*,nt,2.63,14040*,1460,+
COCc1cc(CN2CCCC2)c(O)c2ncccc12,-1.25,3.8,1.18,nt,nt,nt
COCCn1c(C)cc(C(=O)CSc2nc3ccccc3o2)c1C,-3.41,4.0,-0.421,nt,nt,nt
CCCn1c(NCc2c[nH]c3ccccc23)nc2ccccc21,nt,-3.3,0.815,nt,nt,nt
CC(C)CCn1c(Sc2nc3ccccc3s2)nc2c1c(=O)[nH]c(=O)n2C,21.2*,1.8,0.449,19816*,1612,+
COc1ccccc1N(CC(=O)N1CCCCCC1)S(C)(=O)=O,-0.00361,-0.4,-0.0562,nt,nt,nt
c1ccc(C2=Nn3c(nnc3-c3ccncc3)SC2)cc1,2.89*,0.1,-0.178,9856*,1576,i
C/C(=N\NC(=O)C1CCCN(S(=O)(=O)c2ccccc2)C1)c1ccncc1 (stereo unspecified),nt,-14.1,-0.264,nt,nt,nt
COc1ccc(C(=O)NC2=C(C#N)CCC2)cc1OC,12.9*,-3.9,0.108,12668*,nt,+
Cc1nc(CSc2ccc(Cl)cc2)cc(NCc2ccccc2)n1,nt,1.7,0.31,nt,nt,nt
Cn1c(SCC(=O)NCc2ccc3c(c2)OCO3)nnc1-c1cccs1,-0.0696,nt,0.00858,nt,nt,nt
CCOc1cc(C2CC(=O)Nc3cc(C)c(C)cc32)ccc1O (stereo unspecified),21.1*,4.3,0.162,17484*,nt,+
CCS(=O)(=O)n1nc(-c2ccc(C)cc2)nc1N,2.9,-6.0,0.482,nt,nt,nt
CN1CCN(c2ncnc3c2sc2nc(N4CCOCC4)c4c(c23)CCC4)CC1,-0.321,-6.3,nt,nt,nt,nt
COc1cc(OC)cc(C(=O)N/N=C/c2ccc(OC)c(COc3ccc(F)cc3)c2)c1,nt,0.7,nt,nt,nt,nt
O=C(c1ccc2ncsc2c1)N1CCN(c2ccc(O)cc2)CC1,nt,5.2,0.72,nt,nt,nt
COc1ccccc1N/C(=N/S(=O)(=O)c1ccc(Cl)cc1)c1ccccc1,nt,-5.5,-1.16,nt,nt,nt
CCCCOc1ccccc1NC(=O)c1ccc(=O)[nH]c1,0.411,4.5,-0.648,nt,nt,nt
CC(C)Sc1oc(-c2ccco2)nc1S(=O)(=O)c1ccccc1,6.47*,4.9,0.0562,19332*,1752,+
CC1(c2nnc(-c3ccncc3)o2)CC(c2cccc(Cl)c2)=NO1 (stereo unspecified),nt,nt,-0.422,nt,nt,nt
Cc1noc(C)c1C(=O)Nc1cccnc1,0.0105,-4.8,0.855,nt,nt,nt
